In PubChem BioAssay (NCATS):
Records with an inconclusive call do not appear. Active and inactive are the calls of the source. Calls come from the whole dose curve; as a rule, active = well fitted curve in the direction sought with a large enough effect; inconclusive = small, poorly fitted or top-dose-only effect, or another doubt; inactive = no such curve, though single readings can be large; an effect the other way counts as inactive or inconclusive.

Key:
[1] = biological target: Glutathione peroxidase 1 (Homo sapiens) (UniProt P07203); assay: Primary qHTS Assay for Inhibitors of Recombinant Selenoprotein Glutathione Peroxidase 1 (GPX1) (AID 1845191); note: nearly all actives have a fitted effect of over 65% in size
In short: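 GR-coupled assay: compounds preincubated 30 min at room temperature with GPX1, then reaction started with CHP; final 10 nM GPX1, 1 mM GSH, 0.5 mM CHP, 0.5 mM NADPH, 100 nM GR, 0.01% BSA, pH 7.5 Tris buffer. NADPH fluorescence (340/450 nm) read at 0 and 15 min.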

[2] = biological target: Phospholipid hydroperoxide glutathione peroxidase GPX4 (Homo sapiens) (UniProt P36969); assay: Primary qHTS Assay for Inhibitors of Recombinant Selenoprotein Glutathione Peroxidase 4 (GPX4) (AID 1845192); note: nearly all actives have a fitted effect of over 65% in size
In short: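 GR-coupled assay: recombinant GPX4 preincubated 30 min with compound at room temperature; final 200 nM GPX4, 1 mM GSH, 0.5 mM cumene hydroperoxide, 0.5 mM NADPH, 100 nM GR, 0.01% BSA, pH 7.5 Tris. NADPH fluorescence (340/450 nm) read at 0 and 15 min.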

[3] = biological target: Luciferin 4-monooxygenase (Photinus pyralis) (UniProt P08659); assay: Primary firefly luciferase (FLuc) qHTS assay for identification of artifact compounds. (AID 1845220); note: nearly all actives have a fitted effect of over 60% in size
In short: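 D-luciferin and ATP (10 uM each, final) in Tris acetate buffer pH 7.6 were incubated with compounds for 15 min at room temperature. The reaction was started with 10 nM Photinus pyralis luciferase and luminescence read after 5 min. Percent inhibition was fitted to a 4-parameter Hill equation.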

[4] = Primary fluorescence-based thiol-reactive (MSTI) qHTS assay for identification of artifact compounds. (AID 1845221);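 note: series mostly up to about 54 µM; thiol-reactive compounds lower the probe fluorescence signal; nearly all actives have a fitted effect of over 65% in size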
In short: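 Curve-fitted percent inhibition (4-parameter Hill) derived from fluorescence, Ex 525/Em 598 nm, scaled with Acetyl-MSTI and MSTI; 1 h incubation at room temperature.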

Measured: Potency

Phospholipid hydroperoxide glutathione peroxidase GPX4 (Homo sapiens), sequence (P36969 whole entry, looked up): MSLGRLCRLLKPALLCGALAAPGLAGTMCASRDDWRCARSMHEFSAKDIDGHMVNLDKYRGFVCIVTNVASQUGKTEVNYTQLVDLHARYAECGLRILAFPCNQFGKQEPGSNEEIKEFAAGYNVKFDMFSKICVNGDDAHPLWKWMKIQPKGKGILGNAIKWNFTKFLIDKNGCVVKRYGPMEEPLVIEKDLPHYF
Glutathione peroxidase 1 (Homo sapiens), sequence (P07203 whole entry, looked up): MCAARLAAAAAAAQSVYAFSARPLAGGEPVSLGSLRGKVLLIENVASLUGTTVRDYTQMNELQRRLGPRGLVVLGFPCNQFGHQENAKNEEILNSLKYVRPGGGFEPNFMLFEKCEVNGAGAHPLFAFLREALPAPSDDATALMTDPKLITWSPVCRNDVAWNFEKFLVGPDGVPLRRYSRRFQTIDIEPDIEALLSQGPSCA

CN1[C@H]2C[C@H](OC(=O)[C@H](CO)c3ccccc3)C[C@@H]1[C@@H](O)C2
inactive: all assays above

C=C1[C@@H]2CC[C@@]3(C)[C@H](c4ccoc4)OC(=O)C[C@]13O[C@H]1CC(=O)C(C)(C)[C@H](C(OC(C)=O)C(=O)OC)[C@]12C (some centres undefined)
inactive: all assays above

C=CC(C)(C)c1[nH]c2cccc3c2c1C[C@@H]1[C@@H]3[C@@H](OC(C)=O)[C@H](C)CN1C
inactive: all assays above

Cc1cn(C[C@H](N)C(=O)O)c(=O)n(Cc2cc(-c3ccccc3)sc2C(=O)O)c1=O
inactive: [2] | [3] | [4]

C[C@H]1O[C@@H](O[C@H]2C[C@@H](O)[C@]3(CO)C4C(CC[C@]3(O)C2)[C@@]2(O)CC[C@H](C3=CC(=O)OC3)[C@@]2(C)C[C@H]4O)[C@@H](O)[C@@H](O)[C@H]1O (some centres undefined)
inactive: [2] | [3] | [4]

C[C@@](O)(COc1ccc(C#N)cc1)C(=O)Nc1ccc(C#N)c(C(F)(F)F)c1
inactive: all assays above

Cc1cccc(NC(=O)N[C@@H]2N=C(c3ccccc3)c3ccccc3N(C)C2=O)c1
inactive: [1] | [3]
